# Data: the supplement of paper PMC7765376
# Where a name gives a salt, the structure may show the parent alone. Whole data set: some 1,500 compounds, median “Excess HSA synergy score (sum over dose matrix of excess over highest single agent)” near 43, cut for the lowest 2% near -900. This excerpt belongs to a sample that is enriched for the lowest values.
# System: PEO-1
# Assay: Excess HSA synergy score (sum over dose matrix of excess over highest single agent) (score (summed % response)); higher = less synergy / more antagonism (negative = synergy)
# Settings: 72 h, read-out: viability/apoptosis luminescence (CellTiter-Glo or Caspase3-Glo / not stated per table)
# [1] = matrix design: 6x6, 5-fold dilutions (primary screen)
# [2] = matrix design: 10x10, 9-step dilutions (confirmatory)
SMILES,Excess HSA synergy score [1],Excess HSA synergy score [2]
CCOC(=O)N1CCN(/[N+]([O-])=N/Oc2ccc([N+](=O)[O-])cc2C#N)CC1 + CC[C@H](NC(=O)[C@H](C)NC)C(=O)N1C[C@@H](O)C[C@H]1Cc1c(-c2[nH]c3cc(F)ccc3c2C[C@@H]2C[C@H](O)CN2C(=O)[C@H](CC)NC(=O)[C@H](C)NC)[nH]c2cc(F)ccc12 [Birinapant],10.9,–
O=C(CCN1CCN(C(=O)OCc2cc(Cl)cc(Cl)c2)CC1)c1ccc2[nH]c(=O)oc2c1 + CC[C@H](NC(=O)[C@H](C)NC)C(=O)N1C[C@@H](O)C[C@H]1Cc1c(-c2[nH]c3cc(F)ccc3c2C[C@@H]2C[C@H](O)CN2C(=O)[C@H](CC)NC(=O)[C@H](C)NC)[nH]c2cc(F)ccc12 [Birinapant],-22.5,–
CO[C@H]1C(=O)[C@]2(C)[C@@H](OC)C[C@H]3OC[C@@]3(OC(C)=O)[C@H]2[C@H](OC(=O)c2ccccc2)[C@]2(O)C[C@H](OC(=O)[C@H](O)[C@@H](NC(=O)OC(C)(C)C)c3ccccc3)C(C)=C1C2(C)C [Cabazitaxel] + CC[C@H](NC(=O)[C@H](C)NC)C(=O)N1C[C@@H](O)C[C@H]1Cc1c(-c2[nH]c3cc(F)ccc3c2C[C@@H]2C[C@H](O)CN2C(=O)[C@H](CC)NC(=O)[C@H](C)NC)[nH]c2cc(F)ccc12 [Birinapant],-61.8,–
CC[C@@H]1C(=O)N(C)c2cnc(Nc3ccc(C(=O)N[C@H]4CC[C@H](N5CCN(CC6CC6)CC5)CC4)cc3OC)nc2N1C(C)C [Volasertib] + CC[C@H](NC(=O)[C@H](C)NC)C(=O)N1C[C@@H](O)C[C@H]1Cc1c(-c2[nH]c3cc(F)ccc3c2C[C@@H]2C[C@H](O)CN2C(=O)[C@H](CC)NC(=O)[C@H](C)NC)[nH]c2cc(F)ccc12 [Birinapant],22.4,-1030
O=S(=O)(O)c1ccc2cc(N=Nc3cc(S(=O)(=O)O)c4cccnc4c3O)ccc2c1 + CC[C@H](NC(=O)[C@H](C)NC)C(=O)N1C[C@@H](O)C[C@H]1Cc1c(-c2[nH]c3cc(F)ccc3c2C[C@@H]2C[C@H](O)CN2C(=O)[C@H](CC)NC(=O)[C@H](C)NC)[nH]c2cc(F)ccc12 [Birinapant],130,–
Cc1ccc(NC(=O)c2cccc(C(C)(C)C#N)c2)cc1Nc1ccc2ncn(C)c(=O)c2c1 + CC[C@H](NC(=O)[C@H](C)NC)C(=O)N1C[C@@H](O)C[C@H]1Cc1c(-c2[nH]c3cc(F)ccc3c2C[C@@H]2C[C@H](O)CN2C(=O)[C@H](CC)NC(=O)[C@H](C)NC)[nH]c2cc(F)ccc12 [Birinapant],31.8,–
CC1(C)OC2=C(C(=O)c3ccccc3C2=O)[C@H](NCc2ccccc2)[C@@H]1O + CC[C@H](NC(=O)[C@H](C)NC)C(=O)N1C[C@@H](O)C[C@H]1Cc1c(-c2[nH]c3cc(F)ccc3c2C[C@@H]2C[C@H](O)CN2C(=O)[C@H](CC)NC(=O)[C@H](C)NC)[nH]c2cc(F)ccc12 [Birinapant],60.3,–
O=C1NC(=O)[C@@H](c2cn3c4c(cccc24)CCC3)[C@@H]1c1c[nH]c2ccccc12 [Tivantinib] + CC[C@H](NC(=O)[C@H](C)NC)C(=O)N1C[C@@H](O)C[C@H]1Cc1c(-c2[nH]c3cc(F)ccc3c2C[C@@H]2C[C@H](O)CN2C(=O)[C@H](CC)NC(=O)[C@H](C)NC)[nH]c2cc(F)ccc12 [Birinapant],-96.6,–
NC[C@H]1O[C@H](O[C@H]2[C@H](O)[C@@H](O[C@H]3O[C@H](CO)[C@@H](O)[C@H](N)[C@H]3O)[C@H](N)C[C@@H]2N)[C@H](O)[C@@H](O)[C@@H]1O [Kanamycin] + CC[C@H](NC(=O)[C@H](C)NC)C(=O)N1C[C@@H](O)C[C@H]1Cc1c(-c2[nH]c3cc(F)ccc3c2C[C@@H]2C[C@H](O)CN2C(=O)[C@H](CC)NC(=O)[C@H](C)NC)[nH]c2cc(F)ccc12 [Birinapant],-24.6,–
O=C(O)c1ccc(-c2cc3cccnc3c(-c3ccc4nonc4c3)n2)cc1 + CC[C@H](NC(=O)[C@H](C)NC)C(=O)N1C[C@@H](O)C[C@H]1Cc1c(-c2[nH]c3cc(F)ccc3c2C[C@@H]2C[C@H](O)CN2C(=O)[C@H](CC)NC(=O)[C@H](C)NC)[nH]c2cc(F)ccc12 [Birinapant],-117,–
COC(=O)Nc1ccc(-c2nc(N3CCOCC3)c3cnn(C4CCN(C(=O)OC)CC4)c3n2)cc1 + CC[C@H](NC(=O)[C@H](C)NC)C(=O)N1C[C@@H](O)C[C@H]1Cc1c(-c2[nH]c3cc(F)ccc3c2C[C@@H]2C[C@H](O)CN2C(=O)[C@H](CC)NC(=O)[C@H](C)NC)[nH]c2cc(F)ccc12 [Birinapant],-64.3,–
C[C@@H](Oc1cc(-c2cnn(C3CCNCC3)c2)cnc1N)c1c(Cl)ccc(F)c1Cl [Crizotinib] + CC[C@H](NC(=O)[C@H](C)NC)C(=O)N1C[C@@H](O)C[C@H]1Cc1c(-c2[nH]c3cc(F)ccc3c2C[C@@H]2C[C@H](O)CN2C(=O)[C@H](CC)NC(=O)[C@H](C)NC)[nH]c2cc(F)ccc12 [Birinapant],-219,–
COc1cc(C(=O)NC2CCN(C)CC2)ccc1Nc1ncc2c(n1)N(C1CCCC1)CCC(=O)N2C(C)C + CC[C@H](NC(=O)[C@H](C)NC)C(=O)N1C[C@@H](O)C[C@H]1Cc1c(-c2[nH]c3cc(F)ccc3c2C[C@@H]2C[C@H](O)CN2C(=O)[C@H](CC)NC(=O)[C@H](C)NC)[nH]c2cc(F)ccc12 [Birinapant],135,–
Cc1cnc(-c2cc(N3CCN(C(=O)CCS(C)(=O)=O)CC3)ncc2Cl)c(C)c1 + CC[C@H](NC(=O)[C@H](C)NC)C(=O)N1C[C@@H](O)C[C@H]1Cc1c(-c2[nH]c3cc(F)ccc3c2C[C@@H]2C[C@H](O)CN2C(=O)[C@H](CC)NC(=O)[C@H](C)NC)[nH]c2cc(F)ccc12 [Birinapant],211,–
COc1ccc(-n2nc(C(N)=O)c3c2C(=O)N(c2ccc(N4CCCCC4=O)cc2)CC3)cc1 [Apixaban] + CC[C@H](NC(=O)[C@H](C)NC)C(=O)N1C[C@@H](O)C[C@H]1Cc1c(-c2[nH]c3cc(F)ccc3c2C[C@@H]2C[C@H](O)CN2C(=O)[C@H](CC)NC(=O)[C@H](C)NC)[nH]c2cc(F)ccc12 [Birinapant],-103,–
CCc1cccc(CC)c1NC(=O)N1Cc2[nH]nc(NC(=O)c3ccc(N4CCN(C)CC4)cc3)c2C1 + CC[C@H](NC(=O)[C@H](C)NC)C(=O)N1C[C@@H](O)C[C@H]1Cc1c(-c2[nH]c3cc(F)ccc3c2C[C@@H]2C[C@H](O)CN2C(=O)[C@H](CC)NC(=O)[C@H](C)NC)[nH]c2cc(F)ccc12 [Birinapant],-207,–
O=C(O)c1ccccc1C(=O)Nc1ccc(-c2ccccc2)cc1 [Kartogenin] + CC[C@H](NC(=O)[C@H](C)NC)C(=O)N1C[C@@H](O)C[C@H]1Cc1c(-c2[nH]c3cc(F)ccc3c2C[C@@H]2C[C@H](O)CN2C(=O)[C@H](CC)NC(=O)[C@H](C)NC)[nH]c2cc(F)ccc12 [Birinapant],460,–
Cc1nc(Nc2n[nH]c3c2CN(C(=O)N[C@H](CN(C)C)c2ccccc2)C3(C)C)c2sccc2n1 + CC[C@H](NC(=O)[C@H](C)NC)C(=O)N1C[C@@H](O)C[C@H]1Cc1c(-c2[nH]c3cc(F)ccc3c2C[C@@H]2C[C@H](O)CN2C(=O)[C@H](CC)NC(=O)[C@H](C)NC)[nH]c2cc(F)ccc12 [Birinapant],-399,-1930
CCNC(=O)Nc1ccc2ncc(Nc3ccc(C)cc3)nc2n1 + CC[C@H](NC(=O)[C@H](C)NC)C(=O)N1C[C@@H](O)C[C@H]1Cc1c(-c2[nH]c3cc(F)ccc3c2C[C@@H]2C[C@H](O)CN2C(=O)[C@H](CC)NC(=O)[C@H](C)NC)[nH]c2cc(F)ccc12 [Birinapant],77.2,–
CC[C@@H]1C(=O)N(C)c2cnc(Nc3ccc(C(=O)NC4CCN(C)CC4)cc3OC)nc2N1C1CCCC1 + CC[C@H](NC(=O)[C@H](C)NC)C(=O)N1C[C@@H](O)C[C@H]1Cc1c(-c2[nH]c3cc(F)ccc3c2C[C@@H]2C[C@H](O)CN2C(=O)[C@H](CC)NC(=O)[C@H](C)NC)[nH]c2cc(F)ccc12 [Birinapant],-84.2,–
CN1CC2c3ccccc3Oc3ccc(Cl)cc3C2C1 (stereo not drawn) [Asenapine maleate] + CC[C@H](NC(=O)[C@H](C)NC)C(=O)N1C[C@@H](O)C[C@H]1Cc1c(-c2[nH]c3cc(F)ccc3c2C[C@@H]2C[C@H](O)CN2C(=O)[C@H](CC)NC(=O)[C@H](C)NC)[nH]c2cc(F)ccc12 [Birinapant],164,–
